# LANA DNA inh: KSHV C-LANA DNA binding inhibition. MBP-C-LANA/FAM-LBS DNA binding, fluorescence polarization. inhibition, % at 9 µM. hit rate 0.078% among 340,000. AID 504423;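 active = highest replicate inhibition at or above 60% at 9 µM, even if other replicates fall short; inactive = all replicates below 60% inhibition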;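 note: 0% = neutral control wells and 100% = 4 µM acridine orange control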
# Cardiac RTF inh: cardiac RTF calcium desensitization. hit rate 0.12% among 340,000. IANBD-labeled cardiac RTF, Ca2+ fluorescence. inhibition, % at 7.15 µM;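 active = inhibition above the mean inhibition of all tested compounds plus 3 SD, cut at about 17% in these data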;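 note: assay run at fixed EC70 calcium of 1.6 mM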
# Keap1-Nrf2 PPI: inhibitors of human Keap1-Nrf2 protein-protein interaction; Q14145; inhibition, % at 9.4 µM; Keap1 Kelch-Nrf2 peptide fluorescence polarization, 1536-well; hit rate 0.15% among 340,000; in the data active = inhibition above about 12%;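 note: human Keap1 Kelch domain with fluorescein labeled Nrf2 9mer peptide probe; 0% = neutral control wells and 100% = peptide positive control; higher means more block of Keap1 binding to Nrf2 peptide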
# cardiac RTF act: cardiac RTF calcium sensitization; P19429+P45379; IANBD-labeled TnC RTF fluorescence at EC20 calcium; 0% EC20 calcium, 100% full calcium; activation, % at 7.2 µM; hit rate 0.24% among 340,000;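 active = activation above the mean over all tested compounds plus 3 SD, cut at about 30% in these data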;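 note: rise in fluorescence read as greater calcium sensitivity of cardiac thin filaments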
# RTF inh confirm: cardiac RTF calcium sensitivity inhibition, confirmation; shares compounds with Cardiac RTF inh; reconstituted cardiac thin filaments, calcium sensitivity fluorescence; inhibition, % at 7.15 µM; hit rate 8% among 360; AID 504635; in the data active = inhibition above about 18%
# The depositor's hits bear a star; x = no result given. Sampled rows, rich in hits. Any-hit rate of the full collection: about 0.5%.
SMILES,LANA DNA inh,Cardiac RTF inh,Keap1-Nrf2 PPI,cardiac RTF act,RTF inh confirm
CCn1ncc(/C=C2/SC(=S)NC2=O)c1C,-1,19*,-1,0,-5
O=C(Nc1nnc(-c2ccccc2)o1)Nc1ccc(F)cc1F,1,17*,1,-7,4
O=C(NC1CCCCC1)c1cccc2c1C(=O)c1ccc(N3CCCC3)cc1S2(=O)=O,1,-10,2,24,x
COc1c(C)cccc1C(=O)NCc1ccc2c(c1)OCO2,1,-12,-3,2,x
CC1CCCCN1C(=O)c1cc(Cl)ccc1[N+](=O)[O-] (stereo unspecified),2,20*,3,-2,-2
O=C(NCc1cccnc1)c1cc(C(=O)C2CC2)c[nH]1,-1,22*,0,5,-2
Cc1ccccc1OCC(=O)OCC(=O)NCCNC(=O)COC(=O)COc1ccccc1C,0,17*,-2,-10,0
CCOC(=O)CCSc1nc(-c2ccc3c(c2)OCO3)cc(C(F)(F)F)c1C#N,-1,10,-3,-1,x
C=C(C)C(=O)Nc1cccc(C2=NOC3(C2)C[C@@H](C(N)=O)N(C(=O)C(=C)C)C3)c1 (stereo partly specified),25,0,-2,9,x
COc1ccccc1C(=O)NC(=O)COC(=O)CCOc1ccccc1C,0,28*,0,-14,-1
O=C(Nc1ccc(N=Nc2ccccc2)c(NC(=O)C2CCCO2)c1)C1CCCO1 (stereo unspecified),-1,21*,-1,-6,-1
CN(CC(=O)NCCc1ccc(Cl)cc1)S(=O)(=O)c1cccs1,0,1,-1,-5,x
Fc1ccccc1CSc1ccc(-c2ccco2)nn1,2,19*,-3,-5,-2
COc1ccc(NC(=O)CN(C)C(=O)c2cc3c(s2)CCC3)cc1,1,20*,3,-4,0
COc1ccc(Cl)cc1NC(=O)C(C)N(C)Cc1ccc(C(F)(F)F)cc1 (stereo unspecified),1,18*,-2,3,-1
CCOC(=O)c1[nH]c(C)c(C(=O)/C=C/c2ccc(C(=O)O)cc2)c1C,-1,5,2,1,x
CCOc1ccc2nc3cc(N=Nc4ccc(N)nc4N)ccc3c(N)c2c1,0,25*,5,-12,41*
N#C/C(=C\c1ccc(O)cc1)C(=O)N1CCCC1,-1,-3,-4,0,x
Cc1ccc(NC(=O)C2CCCN(C3=NS(=O)(=O)c4ccccc43)C2)c(O)c1 (stereo unspecified),0,-1,4,4,x
O=C(COC(=O)c1ccc2c(c1)OCCO2)NC1CCCCC1,-1,0,-1,-5,x
CC(C)(C)C(=O)Nc1ncccc1C(O)c1cccc(C(F)(F)F)c1 (stereo unspecified),0,19*,1,-10,-1
CCCN(c1ccccc1C(=O)O)S(=O)(=O)c1ccc2c(c1)n(C)c(=O)n2C,-1,0,-5,0,x
Cc1ccc(C(=O)NNC(=O)c2csc(N3CCOCC3)n2)o1,0,6,4,3,x
COc1ccccc1NC(=S)N(Cc1ccccn1)Cc1ccccc1Cl,1,17*,2,-1,2
CN1C(=O)N(CC(=O)Nc2sccc2C(N)=O)C(=O)C12CCCCC2,0,17*,1,0,-4
SMILES,LANA DNA inh,Cardiac RTF inh,Keap1-Nrf2 PPI,cardiac RTF act,RTF inh confirm
CN1C(=O)N(CC(=O)Nc2nccs2)C(=O)C12CCCCC2,1,7,-6,0,x
O=C(O[C@@H]1OC2COC(=O)c3cc(O)c(O)c(O)c3-c3c(cc(O)c(O)c3O)C(=O)O[C@@H]([C@H]1O)[C@@H]2O)c1cc(O)c(O)c(O)c1,121*,130*,x,-60,167*
COc1ccc(C(=O)Nc2ccc(C)cc2C(=O)c2ccccc2)c(OC)c1,1,17*,1,8,-2
C[C@H]1CN=C(Nc2ccccc2)N1CCCC1CCCC1,2,19*,-4,1,-2
O=C(C1CCCCN1S(=O)(=O)c1ccccc1[N+](=O)[O-])N1CCOCC1 (stereo unspecified),1,18*,2,5,-1
CCN1C(=O)/C(=C/C=C2/Sc3ccccc3N2CCO)SC1=S,-1,-3,-8,-2,x
Cc1cc(C)n2c(SCC(=O)Nc3cc(C)on3)nnc2n1,3,18*,0,-4,-5
CCN(CC)c1ccc(C(=O)O)cc1,1,10,-4,1,x
COc1ccc(NC(=O)CN(C)C(=O)c2cc3c(s2)CCCCC3)cc1,1,-6,2,-4,x

# Compound activity deposited in PubChem by several laboratories.
